EWS-Fli inh – EWS/Fli transcriptional activity inhibition | A673 NR0B1-luciferase reporter, viability-normalised | inhibition, % at 12.6 µM | 350,000 compounds, 0.67% hits;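 active = mean inhibition of at least 50% after viability correction, with every replicate also passing that limit; inconclusive = mean reaches 50% but only one of two replicates passes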;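 note: firefly luciferase signal divided by Alamar Blue viability fluorescence both relative to DMSO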
LGR2 antag – Drosophila LGR2 receptor signaling inhibition | 380,000 compounds, 0.35% hits | HEK293 LGR2, CRE-luciferase, bursicon-stimulated, 4 h | inhibition, % at 9.99 µM;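 active = drop in luminescence signal, shown as inhibition above about 50% in the replicate tests, limit read from the data, passing the limit was not always enough; inconclusive = probably only some replicates passing the limit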;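 note: agonist challenge used bursicon conditioned medium at about half maximal strength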
TRPM1 prom inh – reduces MITF-dependent TRPM1 promoter luciferase signal | SK-MEL-5 TRPM1 promoter luciferase, 24 h | inhibition, % at 12.5 µM | 330,000 compounds, 0.83% hits | AID 488899;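 active = mean inhibition across replicates of 60% or more, whatever share of single replicates reaches that level; inconclusive = some that reach 60%, reason not given; inactive = mean inhibition across replicates below 60%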
Shn3 inh set2 – Schnurri-3 reporter inhibition in Clone20 osteoblasts | inhibition, % at 12.5 µM | 360,000 compounds, 0.52% hits | Clone20 osteoblast Shn3 3'UTR firefly luciferase, 24 h;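 active = mean inhibition of at least 75% with every replicate also reaching 75%; inconclusive = mean inhibition at least 75% but some replicate below; inactive = mean inhibition below 75%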;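 note: 0% = median of neutral control wells and 100% = pilot-screen positive control compound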
PAX8 reporter – lowers PAX8-driven luciferase in RMG-I cells | RMG-I TPO-luciferase reporter, SteadyGlo, 24 h | inhibition, % at 12.6 µM | 360,000 compounds, 1.2% hits;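 active = mean replicate inhibition at least 60% with every replicate also reaching 60%; inconclusive = only one of the two criteria is met; inactive = mean below 60% and not all replicates reaching 60%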;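 note: luciferase light reporting Pax8 driven TPO promoter activity; plate controls were median of neutral control wells for no effect and mitoxantrone controls for full effect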
LMP1 NFkB inh – reduces LMP1-driven NF-kappaB luciferase signal; LMP1-induced NF-kappaB luciferase reporter cells, luminescence; inhibition, % at 12.5 µM; 350,000 compounds, 0.69% hits; in the data active = inhibition above about 41%; inconclusive = no clear call, values can overlap the other calls;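 note: 0% = neutral control wells and 100% = reference inhibitor control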
Numbers without * were called inactive; ? = inconclusive; . = no result shown. Sampled rows, rich in hits. Any-hit rate of the full collection: about 2.2%.

SMILES	EWS-Fli inh	LGR2 antag	TRPM1 prom inh	Shn3 inh set2	PAX8 reporter	LMP1 NFkB inh
C[C@@H]1CCCCO[C@H](CN(C)C(=O)NC2CCCCC2)[C@@H](C)CN([C@@H](C)CO)C(=O)c2cc(NC(=O)Nc3ccc(C(F)(F)F)cc3)ccc2O1	8.9	18.3	.	.	93.1*	.
CC(C)c1nnc(NC(=O)CCS(=O)(=O)c2nc(-c3cccs3)cc(C(F)(F)F)n2)s1	.	.	59.6	98.6*	.	-4.5
C[C@@H]1CN([C@H](C)CO)C(=O)Cc2cc(NC(=O)Nc3ccc(C(F)(F)F)cc3)ccc2O[C@@H]1CN(C)S(=O)(=O)c1ccc(F)cc1	1.3	18.3	.	.	6.6	.
CCOC(=O)Cc1ccc(NC(=O)c2ccc(C(C)(C)C)cc2)cc1	.	.	5.8	76.9	.	5.3
Cc1cc(/C=C2\SC(=S)N(C)C2=O)c(C)n1-c1ccccc1O	-59.8	-32.5	-3.5	-13.0	-126.9	-0.4
C[C@H](CO)N1C[C@H](C)[C@@H](CN(C)C(=O)Nc2cccc(F)c2)Oc2ncc(C3=CCCCC3)cc2C1=O	1.6	6.3	.	.	6.8	.
COC(=O)c1ccc(CSc2n[nH]c(C)n2)o1	0.5	-15.9	9.9	5.7	77.7*	0.2
COc1ccc(NC(=O)N(C)C[C@H]2OCCCC[C@@H](C)Oc3ccc(N(C)C)cc3C(=O)N([C@@H](C)CO)C[C@H]2C)cc1	-3.1	2.4	.	.	11.7	.
O=C1CN(S(=O)(=O)Cc2ccccc2)C[C@H]2[C@H](c3ccc(C#Cc4ccc(F)cc4)cc3)[C@H](CO)N12	0.7	.	.	.	98.6*	.
CC(C)=CCNc1ncnc2c1c(C#N)cn2C1OC(CO)C(O)C1O (configuration not stated)	32.8	28.0	-1.2	-6.3	87.2*	-29.9
CCS(=O)(=O)N1CC(=O)N2[C@H](CO)[C@@H](c3ccc(-c4ccccc4F)cc3)[C@H]2C1	10.7	-3.2	.	.	80.7*	.
COc1ccc(S(=O)(=O)Nc2ccc(O)c3ccccc23)cc1	.	.	68.7*	16.0	.	-7.6
CC(C)(C)OC(=O)NCCCC[C@H](NC(=O)c1nc[nH]c1C(=O)NCc1ccccc1)C(=O)OC(C)(C)C	6.5	.	1.1	21.8	14.1	-2.1
Cc1noc(C)c1NC(=O)Nc1ccc2c(c1)C(=O)N([C@H](C)CO)C[C@H](C)[C@H](CN(C)S(=O)(=O)c1ccc(Cl)cc1)O2	0.8	18.1	.	.	.	.
CC=Cc1ccc2n(c1=O)C[C@H]1[C@H](CO)[C@@H](C(=O)NC3CCCC3)N(Cc3ccccc3)[C@@H]21 (mixture of isomers)	-2.9	4.4	.	.	11.8	.
C[C@@H]1CN([C@@H](C)CO)C(=O)Cc2cc(NC(=O)C3CCCCC3)ccc2O[C@H]1CN(C)Cc1ccc(Cl)c(Cl)c1	8.7	18.2	.	.	94.7*	.
COc1ccc(CN(C)C[C@H]2Oc3ccc(NC(=O)Nc4ccc5c(c4)OCO5)cc3CC(=O)N([C@@H](C)CO)C[C@@H]2C)cc1	-2.4	4.3	.	.	-5.0	.
CSC1=NC(C(Cl)(Cl)Cl)N=C(c2ccc(C)cc2)N1 (configuration not stated)	59.5*	15.7	-3.6	-7.1	-8.7	9.7
O=C(c1ccccc1)N1CC2(C1)[C@H](c1ccccc1)[C@@H](CO)N2Cc1cccnc1	-0.1	-10.8	.	.	-7.4	.
COc1ccccc1NC(=O)N1CCCCN2[C@@H](CO)[C@H](c3ccc(-c4cccc(F)c4)cc3)[C@@H]2C1	0.0	75.7*	.	.	27.4	.
O=C(N/N=C/c1cccnc1)c1cc(-c2ccc(Cl)cc2)nc2ccccc12	12.4	-13.4	8.7	13.6	24.4	-6.5
C[C@H](CO)N1C[C@H](C)[C@@H](CN(C)Cc2ccc(-c3ccccc3)cc2)Oc2ccc(NC(=O)Nc3ccc(C(F)(F)F)cc3)cc2CC1=O	6.8	23.7	.	.	67.9*	.
O=C(CNc1ccc(F)cc1)N/N=C/c1c(O)ccc2ccccc12	14.3	2.4	34.1	91.5*	27.2	36.7
O=C(C[C@H]1CC[C@H]2[C@@H](COC[C@H](O)CN2C(=O)Nc2ccccc2)O1)NCCc1ccncc1	-5.1	-6.3	.	.	-6.2	.
C[C@@H]1CN([C@H](C)CO)C(=O)c2cc(NC(=O)Cc3ccccc3)ccc2O[C@@H](C)CCCCO[C@@H]1CN(C)S(=O)(=O)c1ccccc1	-0.8	17.2	.	.	3.9	.

Source: PubChem
